Screens: PubChem BioAssay, several laboratories
CRFR2-BP antag: CRF-BP/CRF-R2 complex antagonism. AID 588475. inhibition, % at 11.8 µM. HEK293 CRF-R2/CRF-BP, CRF-induced calcium fluorescence. 0.59% of 350,000 active;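 active = inhibition of the ligand-induced calcium signal above about 50% at the single tested concentration, limit read from the data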
FAS TE block: inhibitors of human fatty acid synthase thioesterase domain. 0.67% of 360,000 active. inhibition, % at 15 µM. AID 602261. recombinant FAS-TE, OMFH fluorogenic substrate, fluorescence endpoint;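 active = compounds whose normalised, plate-corrected inhibition of enzyme fluorescence in the single-dose primary screen is 50% or more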;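 note: 0% = DMSO with enzyme and 100% = substrate without enzyme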
Myeloid diff MLP: myeloid differentiation induction | 1% of 360,000 active | AID 624256 | calls only at 10 µM | ER-HoxA9 myeloid progenitors, lysozyme-GFP differentiation, flow cytometry;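 active = normalized GFP-positive differentiation at or above the plate's own cutoff, the solvent-only control mean plus 3 SD; inconclusive = no clear call, values can overlap the other calls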;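 note: cells exposed to compound for four days before flow analysis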
NadD block: inhibitors of Staphylococcus aureus NadD; purified NadD enzyme, colorimetric absorbance read-out; inhibition, % at 20 µM; 0.78% of 360,000 active; in the data active = inhibition above about 26%
NRP1-CendR mod: NRP-1/CendR interaction modulation | FAM-RPARPAR peptide binding to NRP-1, fluorescence polarization | AID 602438 | 0.85% of 360,000 active | O14786 | inhibition, % at 25 µM;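 active = inhibition or corrected inhibition above about 18%, plus a signal ratio from 0.5 to 1.5, limit read from the data, passing the limit was not always enough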
Target sequence (O14786 whole entry, looked up): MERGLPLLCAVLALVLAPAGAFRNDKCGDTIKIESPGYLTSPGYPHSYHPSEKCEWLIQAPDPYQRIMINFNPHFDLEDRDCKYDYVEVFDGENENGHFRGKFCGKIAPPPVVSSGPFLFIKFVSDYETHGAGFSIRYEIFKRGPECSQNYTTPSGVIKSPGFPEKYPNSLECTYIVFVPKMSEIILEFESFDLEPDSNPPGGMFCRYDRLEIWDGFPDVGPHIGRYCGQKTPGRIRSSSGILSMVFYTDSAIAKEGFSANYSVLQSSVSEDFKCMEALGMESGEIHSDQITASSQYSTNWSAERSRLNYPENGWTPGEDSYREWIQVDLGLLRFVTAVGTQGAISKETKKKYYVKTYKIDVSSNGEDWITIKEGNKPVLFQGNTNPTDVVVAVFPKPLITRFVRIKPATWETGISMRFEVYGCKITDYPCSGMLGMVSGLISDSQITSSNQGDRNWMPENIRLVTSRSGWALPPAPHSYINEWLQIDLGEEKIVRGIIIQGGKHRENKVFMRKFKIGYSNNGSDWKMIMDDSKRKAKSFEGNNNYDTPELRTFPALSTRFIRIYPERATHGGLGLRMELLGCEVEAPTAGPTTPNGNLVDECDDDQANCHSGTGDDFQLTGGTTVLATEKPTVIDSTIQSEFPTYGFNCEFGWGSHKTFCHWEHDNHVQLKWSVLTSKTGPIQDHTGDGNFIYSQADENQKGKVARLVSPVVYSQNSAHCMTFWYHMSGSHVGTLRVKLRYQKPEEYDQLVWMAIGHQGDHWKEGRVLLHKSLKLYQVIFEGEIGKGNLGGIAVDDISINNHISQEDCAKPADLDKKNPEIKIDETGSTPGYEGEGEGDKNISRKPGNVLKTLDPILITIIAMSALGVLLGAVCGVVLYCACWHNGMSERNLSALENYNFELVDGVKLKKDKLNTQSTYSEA
The depositor's hits bear a star; i = inactive; ? = inconclusive; nt = not tested or not shown; + = active, no number. Only some compounds are listed: those with a hit (about 3.6% of all), similar ones and a draw of the others.

SMILES	CRFR2-BP antag	FAS TE block	Myeloid diff MLP	NadD block	NRP1-CendR mod
Nc1c(C(=O)N2CCOCC2)sc2nc3c(cc12)CCC3	50*	-3	i	2	-2
N=C1C(c2ccccc2)=C(O)CN1NC(=O)c1ccccc1	3	-3	+	8	5
O=C(CCS(=O)(=O)c1ccc(Br)cc1)NCCC1=CCCCC1	-11	6	i	-5	0
CCc1nn(CC(=O)NCCC(C)C)c(=O)c2cc3c(OC)cccc3n12	6	-6	i	-1	-8
COc1ccc(NC(=O)N(C)C[C@@H]2OCc3cn(nn3)CCCC(=O)N([C@@H](C)CO)C[C@H]2C)cc1	5	-6	i	4	-3
COc1cccc(CN2CCN(CCc3ccccc3)C(CCO)C2)c1OC (stereo not drawn)	4	-9	+	-2	3
CC(C)C[C@H]1CNC(=S)N1CC1CCN(CCCCc2ccccc2)CC1	1	-10	i	9	6
COc1ccc(CCNC(=O)c2ccc(N(C)S(=O)(=O)c3ccc(C)cc3)cc2)cc1	4	17	i	-4	21*
CC(=O)Nc1cncc(-c2ccccc2C(C)=O)n1	nt	-8	i	0	8
COc1ccc(-c2nc3c(C)cc(Br)cn3c2Cc2cccc(Cl)c2)cc1OC	nt	27	i	6	-1
c1ccc(-c2ccc(OCCCn3cncn3)cc2)cc1	20	-10	i	5	2
Cc1[nH]c(=O)c(C#N)c(C)c1Cl	7	-3	i	4	26*
Cc1[nH]n(-c2ccccc2)c(=O)c1C(C[N+](=O)[O-])c1ccccc1Cl (stereo not drawn)	1	-2	i	5	31*
NC(=O)C(c1ccc(Cl)cc1Cl)c1ncc(C(F)(F)F)cc1Cl (stereo not drawn)	-4	14	i	3	23*
COC(=O)[C@@H]1C[C@@]2(O)[C@@H](O)[C@@H](O)[C@@H](O)C[C@H]2N1Cc1ccc(Cl)cc1	16	-13	i	-7	6
COc1ccc(C/C(C)=N/NC(=S)Nc2ccccc2)cc1	-5	-18	i	4	9
CC(C)c1ccc(CNc2ccc([N+](=O)[O-])cn2)cc1	-15	6	i	1	-5
CCNC(=O)c1c(O)c2c([nH]c1=O)CCCC2	-10	-1	i	-2	12
Cc1cc(C)cc(-n2c(C)nc3cc(C(=O)O)ccc32)c1	-3	-4	i	-2	-4
CS(=O)(=O)Cc1cc(Sc2ccccc2)nc(-c2ccncc2)n1	2	-3	i	3	23*
O=C(Cc1ccccc1)Nc1ccc(N2CCOCC2)cc1	-2	-14	i	-1	0
NC(=S)N/N=C\c1ccccc1OCc1ccccc1	37	2	i	3	-11
NC(=O)c1ccsc1NC(=O)COC(=O)c1cc(=O)[nH]c2ccccc12	-4	1	i	5	-11
COc1cccc(OC)c1-c1nn2c(-c3cc(-c4ccccc4)n[nH]3)nnc2s1	5	-4	i	52*	-3
CC(C)OC(=O)c1cc(C(=O)c2cc(F)ccc2O)coc1=N	-20	-6	+	0	-3
SMILES	CRFR2-BP antag	FAS TE block	Myeloid diff MLP	NadD block	NRP1-CendR mod
Cc1ccc(-c2nnn(CC(=O)N(CC(=O)NC3CCCC3)c3cnc4ccccc4c3)n2)o1	-10	0	+	2	-8
Nn1c(COc2ccccc2F)nnc1SCC(=O)NC1CCCC1	3	-5	i	-1	-4
COc1ccc(OC)c(C(C)NC(C)=O)c1 (stereo not drawn)	5	-9	+	-1	8
Cc1cccc2c1NC(=O)C21N2CCCC2C(C(=O)c2ccc3ccccc3c2)C12C(=O)Nc1ccccc12 (stereo not drawn)	-34	nt	nt	nt	nt
CC(=O)Oc1ccc(N2C(=O)c3cccc4c([N+](=O)[O-])ccc(c34)C2=O)cc1	75*	-86	?	-3	11
O=C(Cc1cccc(NC(=O)C2CCN(S(=O)(=O)c3cccc([N+](=O)[O-])c3)CC2)c1)Nc1cccc(C(=O)N2CCCCC2)c1	2	18	i	21	0
CCOC1=C2CN(S(=O)(=O)c3ccc(C)cc3)C(c3ccccc3)CC2N(S(=O)(=O)c2ccc(C)cc2)C(c2ccc(Br)cc2)C1 (stereo not drawn)	nt	nt	i	nt	-10
COc1ccc(-c2cc(-c3ccccc3)nc(SCC(=O)Nc3ncc(C)s3)c2C#N)cc1	0	38	i	34*	-2
NS(=O)(=O)c1cccc(NC(=O)c2cccc(Oc3ccccc3)c2)c1	3	10	+	-8	-1
CC1CCN(CC(=O)N(C)c2c(N)n(Cc3ccccc3)c(=O)[nH]c2=O)CC1	-16	-4	+	4	0
CCN(CC)c1c(C)nc2ccc(C(=O)Nc3cc(-c4ccccc4)ccc3OC)cn12	nt	17	i	5	-9
N#C/C(=C/c1ccc(N2CCOCC2)o1)C(=O)Nc1ccccc1	-99	-105	+	-1	134
Nc1nnc(SCc2ccc(Cl)cc2)s1	-4	-1	i	7	26*
O=c1c[n+]([O-])c2ccccc2n1OCc1ccccn1	-11	-17	+	1	-12
CCOC(=O)C1CCCN(C(=O)c2cccc(S(=O)(=O)N(Cc3ccccc3)c3ccccc3OC)c2)C1 (stereo not drawn)	51*	30	i	0	9
CC1(c2ccccc2)NC(=O)N(CC(=O)Nc2cccc(C#N)c2)C1=O (stereo not drawn)	-10	0	i	-5	1
Cc1ccc(OCC(=O)Oc2ccc(C)c(C)c2)cc1	1	16	i	-3	-1
N#Cc1cc(Sc2ccccn2)c([N+](=O)[O-])cc1C#N	8	42	+	4	-61
O=C(O)Cn1cc(/C=N/Nc2ccc([N+](=O)[O-])cn2)c2ccccc21	-2	6	i	-1	-57
CCc1ccc2c(c1)C1(NN=C(c3cccc4ccccc34)S1)C(=O)N2 (stereo not drawn)	nt	10	i	35*	16
O=C(COc1ncnc2ccccc12)Nc1cccc([N+](=O)[O-])c1	23	20	i	3	-2
C=CCN=c1scc(-c2ccccc2)n1/N=C/c1ccccn1	5	20	+	2	-4
COC(=O)c1cc2c(ccc3ccccc32)oc1=O	5	-1	i	0	18
COc1cc(CCN2C(=O)c3cccc4cccc(c34)C2=O)c(S(=O)(=O)N2CCC(C)CC2)cc1OC	15	30	i	-5	-2
CC1(C(=O)NS(=O)(=O)c2ccc3c(c2)CCO3)CCN1C(=O)COc1ccc(Cl)cc1 (stereo not drawn)	nt	-12	i	-8	2
